According to PubChem BioAssay AID2006 (Sanford-Burnham Center for Chemical Genomics, 2009):
About 1,000 (0.34%) of roughly 290,000 compounds were called active. No stated cut-off is given here; in the data, active means inhibition above about 50% (passing the limit was not always enough); inconclusive means no clear call, values can overlap the other calls. Many of the other results were omitted from the sample, so actives are more common in it than they were.

Biological target: SUMO-conjugating enzyme UBC9 (Homo sapiens) (UniProt P63279)
Experiment: inhibitors of in vitro SUMOylation cascade, primary screen, biochemical, HTRF, uHTS (AID 2006)
Settings: HTRF SUMOylation assay, SAE1/SAE2 + UBC9, in vitro, at 35 µM, stronger effect = higher value

SUMO-conjugating enzyme UBC9 (Homo sapiens), sequence (P63279 whole entry, looked up): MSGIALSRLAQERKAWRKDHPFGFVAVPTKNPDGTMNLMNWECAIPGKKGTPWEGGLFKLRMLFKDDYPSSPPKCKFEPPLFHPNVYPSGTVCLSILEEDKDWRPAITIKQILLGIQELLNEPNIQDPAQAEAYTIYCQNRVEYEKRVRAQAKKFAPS

## O=C(Cc1c(Cl)cccc1Cl)NC1CC1
  inhibition: 11% (inactive)

## Cn1c(-c2ccco2)nc2cc3ccccc3cc21
  inhibition: 44.7% (inactive)

## O=[N+]([O-])c1cc(Cl)cc(/C=N/NC(=S)Nc2cc(S(=O)(=O)N3CCOCC3)ccc2Cl)c1O
  inhibition: 99.5% (active)

## COc1cccc(C(=O)c2cc3ccc(O)cc3oc2=O)c1
  inhibition: 16.5% (inactive)

## CCOC(=O)C1CCN(S(=O)(=O)c2ccc3c(c2)N(C)C(=O)CC(=O)N3C)CC1
  inhibition: 10.1% (inactive)

## O=c1oc2ccccc2cc1-c1csc(Nc2ccc(O)cc2)n1
  inhibition: 7.7% (inactive)

## O=C(CCCN1C(=O)/C(=C/c2ccco2)SC1=S)Nc1ccccc1
  inhibition: 23.1% (inactive)

## Cc1ccccc1N1CCN(C2CCCN(C(=O)c3cn4c(C)cccc4n3)C2)CC1 (centres undefined)
  inhibition: -1.6% (inactive)

## CCCN1CC=C2C(C#N)=C(N)C(C#N)(C#N)C(c3cc(OC)ccc3OC)C2C1 (centres undefined)
  inhibition: 34.3% (inactive)

## COc1ccc2c(C)c(CCC(=O)NC3CC3)c(=O)oc2c1C
  inhibition: 15.9% (inactive)

## COc1ccc(C(=O)Nc2ncc3c(n2)-c2ccccc2CC3)cc1
  inhibition: 6% (inactive)

## CC1CCCCC1NC(=O)CO/N=C/c1ccc(OC(F)F)cc1 (centres undefined)
  inhibition: -15.8% (inactive)

## CCCCNC(=O)N(O)C1N(/N=C/c2ccc(N(C)C)cc2)C(=S)SC1(C)C (centres undefined)
  inhibition: 6.7% (inactive)

## O=[N+]([O-])c1c(NCCO)cc(Sc2nc3ccccc3s2)c2nonc12
  inhibition: 90.1% (active)

## COc1cc(C2C(C(=O)Nc3ccc(F)cc3)=C(C)Nc3nc(CCCO)nn32)cc(OC)c1OC (centres undefined)
  inhibition: 11.3% (inactive)

## COc1ccc(CN2CCNC(=O)C2CC(=O)NCc2cn[nH]c2-c2ccccc2)c(F)c1 (centres undefined)
  inhibition: -2.8% (inactive)

## C=CCN(CC=C)S(=O)(=O)c1ccc(C(=O)Nc2nc3c(s2)CCc2ccccc2-3)cc1
  inhibition: -14.9% (inactive)

## CCc1ccc(-c2cc(C(=O)NCc3ccco3)c3ccccc3n2)s1
  inhibition: 59.3% (active)

## Cc1ccc(Nc2nc(Cl)c(C=O)s2)cc1
  inhibition: 16.9% (inactive)

## CC(=O)Nc1ccc(S(=O)(=O)Nc2cc(C)cn(Cc3ccc(C)cc3)c2=O)cc1
  inhibition: 14.3% (inactive)

## O=C(CN1CCN(c2ccc(O)cc2)CC1)Nc1cc(S(=O)(=O)N2CCOCC2)ccc1Cl
  inhibition: 25.4% (inactive)

## O=C(CN1CCN(S(=O)(=O)c2ccc(F)cc2)CC1)NC1CC1
  inhibition: 8.8% (inactive)

## O=c1[nH]c2c(c(=O)n1Cc1ccccc1)CCC2
  inhibition: 14.7% (inactive)

## CCOc1ccc(NC(=O)CN2CCN(CC(=O)Nc3ccc(OC)cc3)CC2)cc1
  inhibition: -4.3% (inactive)

## Cc1c(C)c(C)c(S(=O)(=O)N2CCC3(CC2)OCCO3)c(C)c1C
  inhibition: 0.4% (inactive)

## CC1(C(=O)NCCc2c[nH]c3ccccc23)C=CC2(CCCCC2)N1C(=O)c1ccccc1 (centres undefined)
  inhibition: 0.3% (inactive)

## COc1ccccc1NC(=O)C1CCCN1S(=O)(=O)c1ccc(Cl)cc1 (centres undefined)
  inhibition: -4.9% (inactive)

## CCOC(=O)CN(C(=O)COc1nc(C)cc(C)c1C#N)c1ccc(Cl)cc1
  inhibition: 16.2% (inactive)

## O=C(COC(=O)c1cccs1)Nc1ccccc1Cl
  inhibition: -14.2% (inactive)

## COC(=O)C1=C(C)NC(=O)CC1c1ccccc1OC (centres undefined)
  inhibition: 10.4% (inactive)

## CN(C)[C@@H]1C(=O)C(C(N)=O)=C(O)[C@@]2(O)C(=O)C3=C(O)c4c(O)ccc(Cl)c4[C@@H](O)[C@H]3C[C@@H]12
  inhibition: 62.8% (active)

## CC(C)NS(=O)(=O)c1ccc(OCC(=O)NC2CCCCCC2)cc1
  inhibition: 2.1% (inactive)

## c1coc(-c2nc3nc4ccccc4n3nc2-c2ccco2)c1
  inhibition: 90.5% (active)

## COC(=O)c1cccc(C(=O)N2CCC(CCC(=O)NCc3ccc(F)cc3)CC2)c1
  inhibition: 7.8% (inactive)

## CC(C)c1ccc2c(c1)c(SC(C)(C)C)c(CC(C)(C)C(=O)O)n2Cc1ccc(Cl)cc1
  inhibition: 52.2% (active)

## O=C(Nc1ccccc1Cl)Nn1cnnc1
  inhibition: 10.4% (inactive)

## CCCCCC(=O)Nc1ccc(S(=O)(=O)Nc2ccc(Cl)nn2)cc1
  inhibition: 2.3% (inactive)

## Cc1cnc(C(=O)N2CCCC(N3CCN(c4ccccc4F)CC3)C2)cn1 (centres undefined)
  inhibition: 5.2% (inactive)

## Cc1cc2nc3c(=O)n(Cc4ccccc4)c(=O)[nH]c3nc2cc1N
  inhibition: 51.4% (active)

## COc1ccc(N(C)C(=O)C2CCN(S(=O)(=O)c3cccc4nsnc34)CC2)cc1
  inhibition: 11.4% (inactive)

## COc1cc(C(=O)Nn2c(CC(C)C)nc3ccccc3c2=O)cc(OC)c1OC
  inhibition: 7.6% (inactive)

## CC(C)[C@H](NC(=O)OCc1ccccc1)C(=O)OCc1ccccc1
  inhibition: -16.4% (inactive)

## COc1ccc(NC(=O)CC(NC(C)c2ccccc2)C(=O)O)cc1 (centres undefined)
  inhibition: 6.5% (inactive)

## CC(C)(C)NC(=O)CN(Cc1cccs1)C(=O)CNS(=O)(=O)c1ccccc1
  inhibition: 5.5% (inactive)

## CC(C)=CCCC(C)CN1CCC(n2nccc2NC(=O)c2ccccc2)CC1 (centres undefined)
  inhibition: 7% (inactive)

## Cc1cc(C)nc(N/N=C/c2c(CO)cnc(C)c2O)n1
  inhibition: -3.1% (inactive)

## COCCNC(=O)c1ccc2nc(Cc3ccc(OC)c(OC)c3)oc2c1
  inhibition: 4.2% (inactive)

## CN1C(=O)/C(=C/c2ccco2)SC1=Nc1cccc(C(=O)O)c1
  inhibition: 52.8% (active)

## O=C(O)c1cccc(S(=O)(=O)Nc2ccc(O)cc2Sc2nc3ccccc3s2)c1
  inhibition: -14.5% (inactive)

## COC(=O)c1cc(OCC(=O)NC2CCCc3ccccc32)cc(C(=O)OC)c1 (centres undefined)
  inhibition: 11.7% (inactive)

## O=C1/C(=C/c2coc3ccc(O)cc3c2=O)SC(=S)N1c1ccccc1
  inhibition: 57% (active)
Average of repeat tests
  inhibition: 34.2%

## COc1ccccc1NC(=O)CSc1nc2sc3c(c2c(=O)n1-c1ccccc1)CCN(C)C3
  inhibition: -8.5% (inactive)

## COc1c(O)ccc2c1CN1CCc3cc4c(cc3C1C2)OCO4 (centres undefined)
  inhibition: 12.8% (inactive)

## CC(=O)Oc1ccc2c(C)c(CC(C)O)c(=O)oc2c1 (centres undefined)
  inhibition: 52.6% (active)
Average of repeat tests
  inhibition: 46.3%

## O=C(NCCN1CCCC(O)C1)c1cc(COc2c(F)cccc2F)on1 (centres undefined)
  inhibition: 1.7% (inactive)

## CCOC(=O)c1sc2nc(CSc3ccccc3)[nH]c(=O)c2c1C
  inhibition: 25.9% (inactive)

## O=C(CC1NCCc2ccccc21)Nc1cccc(Cl)c1 (centres undefined)
  inhibition: -5.3% (inactive)

## O=C(CN1CCC(NC(=O)C2CC2)CC1)Nc1ccccc1[N+](=O)[O-]
  inhibition: 2.3% (inactive)

## COCCOC(=O)C1=C(C)Nc2nc(C)nn2C1c1ccccc1 (centres undefined)
  inhibition: -5% (inactive)

## CC(=O)N1CCN(CC(=O)Nc2ccc(C)c(F)c2)CC1
  inhibition: 6% (inactive)

## CSc1nnc(SCc2nc3sc(C(=O)O)c(C)c3c(=O)[nH]2)s1
  inhibition: 50.2% (active)
Average of repeat tests
  inhibition: 70.2%

## COc1ccc(Cc2n[nH]c(=S)n2NC(=O)Nc2ccc(C)cc2)cc1
  inhibition: 68.1% (active)
Average of repeat tests
  inhibition: 49.6%

## CC(C)c1nc(CNC(=O)CC2C(=O)NCCN2Cc2cccc(F)c2F)cs1 (centres undefined)
  inhibition: -7.6% (inactive)

## Cc1ccc(C)c(SCc2nc3sc(C(=O)O)c(C)c3c(=O)[nH]2)c1
  inhibition: 9.1% (inactive)

## Cc1nn(C)c(Cl)c1CN1CCC(n2nccc2NC(=O)C2CCCC2)CC1
  inhibition: 3.6% (inactive)

## COc1ccc(S(=O)(=O)Nc2ccc(O)c(Sc3nc4ccccc4s3)c2)cc1
  inhibition: -0.5% (inactive)

## FC(F)(F)Oc1ccc(-c2cn3cccnc3n2)cc1
  inhibition: 24.2% (inactive)

## Cc1cc(C(F)F)nn1CC(=O)NC1CCCCCC1
  inhibition: 2.2% (inactive)

## O=[N+]([O-])C(=c1ccc2c(c1)N1C3=C(CCCC3)CC3CCCCC31N=2)[N+](=O)[O-] (centres undefined)
  inhibition: 57.5% (active)

## COc1ccc2oc(=O)c(C(=O)NCc3ccccn3)cc2c1
  inhibition: 31.2% (inactive)

## CC(C)[C@H](NC(=O)N1c2ccccc2NC(=O)[C@@H]1C(C)C)C(=O)N[C@H](C(=O)O)c1ccccc1
  inhibition: 12.1% (inactive)

## COC(=O)COc1ccc2c(c1C)O/C(=C\c1ccco1)C2=O
  inhibition: 16.9% (inactive)

## CCOC(=O)C1=C(c2ccc(OC)cc2)C(=O)c2ccccc2C1=O
  inhibition: 5.9% (inactive)

## CCOC(=O)/C(=N\Nc1ccccc1[N+](=O)[O-])c1csc(Nc2ccccc2)n1
  inhibition: 10.4% (inactive)

## Cc1cccc(N(CC(=O)N=Nc2c(O)[nH]c3ccccc23)S(C)(=O)=O)c1C
  inhibition: -5.8% (inactive)

## Cc1ccnc(NS(=O)(=O)c2ccc(NC(=O)c3oc4ccc(F)cc4c3C)cc2)n1
  inhibition: 15.4% (inactive)

## O=C(CNC(=O)c1ccc(F)cc1)c1ccccc1
  inhibition: -1.3% (inactive)

## Brc1ccccc1C1Nc2cccc3cccc(c23)N1
  inhibition: 69.7% (active)

## O=C(/C=C/c1ccc(Cl)cc1)NCCCn1ccnc1
  inhibition: 12.9% (inactive)

## CC(C)(C)c1ccc(C(=O)NCCn2c(N)c(C#N)c3nc4ccccc4nc32)cc1
  inhibition: 27.7% (inactive)

## Cc1nn(Cc2ccccc2)c(C)c1NS(=O)(=O)c1ccccc1
  inhibition: 3.7% (inactive)

## COc1cc(N/C=C2\CC(=O)NC(C)=C2C#N)cc(OC)c1OC
  inhibition: 51.7% (active)

## O=[N+]([O-])/C=C/c1ccc2c(ccn2Cc2ccccc2)c1
  inhibition: 19.7% (inactive)

## CCc1nc2cccnc2n1-c1ccc(C(=O)O)cc1
  inhibition: 10.1% (inactive)

## CC(=O)Nc1cc2ccc(OC(C)=O)cc2oc1=O
  inhibition: 43.7% (inactive)

## COc1ccc(CN2C3CCCC2CC(NC(=O)c2cccc(F)c2)C3)cc1 (centres undefined)
  inhibition: 8.9% (inactive)

## CCOC(=O)N1CC=C2C(C#N)=C(N)C(C#N)(C#N)[C@H](c3cccs3)[C@H]2C1
  inhibition: -13.8% (inactive)

## N#Cc1ccc(Oc2ccc(C(F)(F)F)cc2NC(=O)c2ccc(F)cc2)cc1
  inhibition: -26.5% (inactive)

## CCc1nn(CCCC(=O)NCc2ccc(C)cc2)c(=O)c2cc3occc3n12
  inhibition: -4.3% (inactive)

## CCn1cc(CN2CCN(CC(C)(C)C)C(CCO)C2)c2ccccc21 (centres undefined)
  inhibition: 5.7% (inactive)
